# Results taken from PubChem BioAssay (NCI).
# The panel holds about 83,000 compounds, 20% with a hit somewhere; the sample as a whole holds those more often.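 Compound tested at a single concentration for 48 hours in 96-well plates; a percent growth value below 10 was scored as active.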 A number with no mark means an inactive call. The source made the active and inactive calls.
# Key:
# Assay in all cases: NCI-60 one-dose screen, 48 h (100 = growth as untreated, 0 = no growth, -100 = all killed)
# Conditions in all cases: 10 µM unless noted
# SK-MEL-2 melanoma = tested on: SK-MEL-2 melanoma
# EKVX NSCLC = tested on: EKVX NSCLC
# SN12C renal = tested on: SN12C renal
# UO-31 renal = tested on: UO-31 renal
# TK-10 renal = tested on: TK-10 renal
# ACHN renal = tested on: ACHN renal
# CAKI-1 renal = tested on: CAKI-1 renal
# A498 renal = tested on: A498 renal
# CCRF-CEM leukemia = tested on: CCRF-CEM leukemia
# MOLT-4 leukemia = tested on: MOLT-4 leukemia
Compound,growth (SK-MEL-2 melanoma),growth (EKVX NSCLC),growth (SN12C renal),growth (UO-31 renal),growth (TK-10 renal),growth (ACHN renal),growth (CAKI-1 renal),growth (A498 renal),growth (CCRF-CEM leukemia),growth (MOLT-4 leukemia)
O=S(=O)(NCCCNc1cc(-c2c(-c3cccc(O)c3)nc3sccn23)ccn1)c1cccc(Cl)c1,63.7%,58.6%,27%,31.5%,94.4%,41.6%,43%,80.4%,22.8%,–
CCN1C(=O)N(CC)C2Nn3c(s/c(=C\c4ccc(Cl)cc4Cl)c3=O)=NC21 (centres undefined),71.2%,68.8%,43.3%,53.5%,15.8%,37.6%,36.9%,21.4%,41.7%,–
Cc1cc(N2CCCC2)nc(NCc2cc(Nc3ccnc4cc(Cl)ccc34)ccc2F)n1,-79.6% (active),11.1%,-58.8% (active),-59.1% (active),-56.7% (active),-72.3% (active),28.5%,-25.2% (active),-32.1% (active),–
O=c1c2cc(F)ccc2sc2c(NCCCN3CCCC3)nc3ccccc3c12,85.4%,53.5%,42.3%,15.1%,57.9%,41.8%,30.4%,46.6%,29%,–
Clc1ccc(-c2c3ccc(=[N+]4CCCCC4)cc-3oc3cc(N4CCCCC4)ccc23)cc1,-77.4% (active),-66.7% (active),-79.1% (active),-83.9% (active),-94.8% (active),-94.4% (active),-75.2% (active),-97.5% (active),0.54% (active),–
O=C1/C(=C/c2ccc(F)cc2)C=C(c2ccccc2)N1CCc1ccccc1,55.5%,56.9%,58.3%,51%,62.4%,38.6%,76%,81.3%,95%,–
COc1cc(Cn2ncc3ccc(NC(=O)c4cc5ccccc5oc4=N)cc32)cc(OC)c1OC,88%,71.5%,87.2%,51.3%,91.4%,57.1%,82.4%,98.3%,52.2%,–
N#Cc1c(N)nc(NCCO)nc1-c1ccc(F)cc1,108%,89.9%,103%,92.8%,106%,100%,95.9%,89.1%,112%,–
CCc1c2c(nc3ccc(OC(=O)NCc4ccc(B5OC(C)(C)C(C)(C)O5)cc4)cc13)-c1cc3c(c(=O)n1C2)COC(=O)[C@]3(O)CC,-28% (active),35.3%,-0.279% (active),-67.7% (active),0.387% (active),-61.5% (active),-43.3% (active),-63.1% (active),19.8%,–
COc1cccc(-c2nn(-c3ccccc3)cc2-c2ccnc(NCCCNC(=O)c3ccc(F)cc3)c2)c1,51.6%,44.5%,62.6%,40.5%,57.8%,71%,52.4%,31%,38.6%,–
Cc1cc(Cl)nc(NCc2cc(Nc3ccnc4cc(Cl)ccc34)ccc2F)n1,77.1%,68.1%,52.8%,44%,67.1%,76.1%,75.3%,63.3%,28.9%,–
COc1cc(C2CC(c3cc(OC)c(OCCCOc4ccc(-n5c(/C=C/c6ccccc6)nc6ccccc6c5=O)cc4)c(OC)c3)=NO2)cc(OC)c1OC (centres undefined),92.3%,118%,127%,86.7%,139%,91.3%,115%,123%,76.6%,86%
O=C(/C=C/c1ccc(Cl)nc1)c1ccc(Cl)cc1Cl,106%,97.5%,106%,89.3%,100%,93.1%,71.2%,88.8%,7% (active),15.9%
O=C1/C(=C/c2ccccc2)CCc2nc3ccccc3c(/C=C/c3ccc(Cl)cc3)c21,93.7%,79%,83.5%,69.1%,145%,97.3%,83.7%,92.1%,84.1%,80.3%
